This is a sample that favours compounds with a hit; in the whole collection about 2.2% have one here.
Ba/F3 V617F tox = reduced viability of JAK2V617F-dependent Ba/F3 cells, primary screen, JAK2V617F inhibitor project, cell-based, Ba/F3 EpoR-JAK2V617F, luminescence; actives 1.1% (n = 220,000); inhibition, % at 5.6 µM; ATP luminescence;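 active = inhibition above the campaign mean plus 3 SD over all tested compounds, cut at about 24% in these data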;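 also: cytokine-independent growth of Ba/F3 cells driven by EpoR plus mutant JAK2; 0% = DMSO-treated cells and 100% = JAK inhibitor I control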
BaF3 tox = parental Ba/F3 cell viability inhibition, counter-screen for JAK2V617F inhibitor project, murine pro-B, CellTiter-Glo luminescence; CellTiter-Glo ATP luminescence; inhibition, % at 5.6 µM; actives 1.1% (n = 220,000);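 active = inhibition above a per-campaign cutoff, the mean inhibition of all tested compounds plus 3 SD, cut at about 27% in these data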;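 also: 0% = DMSO wells and 100% = JAK Inhibitor I control wells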
aSyn 5UTR inh = MLPCN primary screen, SNCA 5' untranslated region | alpha-synuclein 5'UTR reporter, inhibitor activity | inhibition, % (tested at 7.5 µM) | actives 0.82% (n = 300,000) | AID 1813, 2009; in the data active = inhibition above about 60%;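 also: H4 neuroglioblastoma cells stably carrying SNCA 5'UTR luciferase fusion; 0% = DMSO wells and 100% = positive control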
KLF5 inh = KLF5 expression inhibitors, primary screen, DLD-1 cells, luminescence. DLD-1 KLF5 promoter-luciferase reporter. inhibition, % at 5 µM. actives 0.23% (n = 290,000). AID 1700, 2009;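 active = inhibition above a per-plate limit of that plate's mean compound inhibition plus 3 SD, cut at about 60% in these data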;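 also: 0% = DMSO wells and 100% = LY294002 at 200 µM; higher means less KLF5 promoter-driven luciferase light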
APP transl inh = inhibitors of APP translation via 5'UTR reporter, primary screen, APP 5'UTR luciferase, SH-SY5Y cells; SH-SY5Y APP 5'UTR-luciferase reporter, luminescence; inhibition, % at 2 µM; actives 0.82% (n = 190,000); AID 1285, 2008;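 active = inhibition above a set limit, derived from the sample mean plus 3 SD, cut at about 45% in these data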
IEC-6 tox = cytotoxicity in IEC-6 intestinal epithelial cells, primary screen, cytotoxicity control for KLF5 inhibitor project, cell-based, luminescence; IEC-6 cytotoxicity, luminescence viability; inhibition, % at 5 µM; actives 0.78% (n = 290,000); AID 1825, 2009;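 also: 0% = plate median of test compound wells and 100% = cytotoxic reference compound wells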
IEC-6 tox confirm = cytotoxic compounds in IEC-6 epithelial cells, confirmation, cytotoxicity control, cell-based, luminescence | shares compounds with IEC-6 tox | IEC-6 rat intestinal epithelial viability | inhibition, % at 5 µM | actives 63% (n = 1,900) | AID 1907, 2009;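 also: 0% = vehicle and 100% = reference cytotoxic drug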
Numbers without * were called inactive; . = not tested or not shown. Rule as the data show it, unless noted: active = inhibition above about 22%; inactive = the rest.

SMILES	Ba/F3 V617F tox	BaF3 tox	aSyn 5UTR inh	KLF5 inh	APP transl inh	IEC-6 tox	IEC-6 tox confirm
CSCCC(NC(=O)COc1ccccc1)C(=O)NC1CCC(C)CC1 (stereo not given)	.	.	0	.	.	.	.
COc1ccc(N2CCN(S(=O)(=O)c3cn(C)cn3)CC2)cc1	.	.	0	-16	.	1	.
CC(Oc1ccccc1)C(=O)NNC(=O)c1ccccn1 (stereo not given)	-2	6	45	13	-15	19	.
Cc1ccc(CN(C)C2CCN(C)CC2)cc1	.	.	2	-8	.	-7	.
COc1cc(NC(=O)Cc2ccccc2)ccc1NC(=O)c1ccccc1	.	.	-8	-27	.	2	.
CCc1nnc(NC(=O)c2ccc(OC)cc2)s1	-1	7	21	-34	-129	36*	2
CCOc1ccc(C)cc1S(=O)(=O)n1cnc2ccccc21	.	.	-9	56	.	51*	29*
CC1CC2(C)Oc3ccccc3CC2C(C)C1CNCCCN(C)C (stereo not given)	102*	104*	106*	4	1	34*	100*
Cc1ccc(NS(=O)(=O)c2ccc(-c3cnc(C4CC4)o3)cc2)c(C)c1	.	.	77*	59	.	78*	55*
Cc1ccc(C)c(N2C(=O)CC(Cc3ccc(Br)cc3)C2=O)c1 (stereo not given)	.	.	-3	-12	.	3	.
CCCCCCCC(=O)N/N=C(\C)c1ccc(O)cc1O	-5	-1	41	-31	-1	2	.
Cn1nccc1C(=O)NC1CCCc2c1cnn2-c1ccc(C(C)(C)C)cc1 (stereo not given)	.	.	-1	-6	.	23*	21
CCOC(=O)c1cnn(-c2ccccc2)c1NC(=O)CSc1nnc(-c2cccs2)n1CC	-1	4	2	-18	4	24*	-8
COc1cc2[nH]c(=S)nc(NCc3cccc(Cl)c3)c2cc1OC	.	.	-18	-8	.	27*	8
CC(C)(C)N(Cc1ccccc1)C(=O)COC(=O)CN1C(=O)NC2(CCCC2)C1=O	.	.	7	-39	.	-5	.
CSCCC(NS(=O)(=O)c1ccccc1F)C(=O)N1CCCCCCC1 (stereo not given)	.	.	16	-2	.	-1	.
COc1ccc(NC(=O)c2cccnc2)c([N+](=O)[O-])c1	66*	60*	-7	18	21	46*	30*
CCN1/C(=C/c2ccc3cccc(C)c3[n+]2CC)Sc2ccccc21	98*	89*	-134	32	31	32*	36*
COc1ccc(NS(=O)(=O)c2cccc(NC(=O)c3ccc(Cl)nc3)c2)cc1	63*	78*	-2	12	10	33*	18
O=C(O)c1cccnc1Nc1ccc(Cl)cc1	28*	33*	-3	-11	-10	34*	23*
O=C(Nc1nc(NC(=O)c2ccco2)n(-c2ccccc2)n1)c1ccccc1	36*	51*	79*	48	46*	26*	41*
Nc1nc(-c2cccnc2)nn1C(=O)c1ccccc1Cl	-4	-1	20	-4	-8	36*	4
CCn1c(C)c(C)c2cc(C(=O)N3CCc4ccccc4C3)ccc21	.	.	-6	-4	.	46*	30*
CC(C)C(=O)Nc1ccc(-c2nc3ncccc3o2)cc1	.	.	-9	-53	.	9	.
CC1CN(S(=O)(=O)c2cc(C(=O)NCCC3=CCCCC3)ccc2Cl)CC(C)O1 (stereo not given)	.	.	-85	.	.	.	.
SMILES	Ba/F3 V617F tox	BaF3 tox	aSyn 5UTR inh	KLF5 inh	APP transl inh	IEC-6 tox	IEC-6 tox confirm
CCn1nc(C)c(CN2CCCCC2C(=O)Nc2ccc(Oc3cccnc3)cc2)c1C (stereo not given)	.	.	13	-23	.	-6	.
Cn1c(=O)c2c(nc(NCC3CCCC(CN)C3)n2Cc2ccc(Cl)cc2Cl)n(C)c1=O (stereo not given)	.	.	-84	-40	.	60*	39*
CCOC(=O)c1ccc(NC(=O)Nc2ccon2)cc1	88*	88*	64*	60	.	87*	65*
CC(=O)c1ccc(NS(=O)(=O)c2cc(-c3cnc(C4CC4)o3)ccc2C)cc1	.	.	33	-32	.	11	.
COc1ccc(-n2c(SCC(=O)Nc3ncc(Cl)cc3Cl)nc3ccccc32)cc1	4	7	30	41	-10	69*	39*
COC(=O)c1[nH]c2c(c1C)C(=O)CC(c1cc(OC)ccc1OC)C2 (stereo not given)	3	5	-29	5	0	6	.
COc1ccc2oc(C(=O)OCc3nnc(-c4ccccc4)o3)c(C)c2c1	.	.	-7	.	.	.	.
C/C(=N\Nc1nc(C)cc(-c2ccccc2)n1)c1ccccc1	.	.	-102	-29	.	26*	8
O=C(CN1CCC(NC(=O)Nc2ccc(F)cc2)CC1)Nc1ccccc1[N+](=O)[O-]	.	.	9	-7	.	-6	.
Cc1cccc(C)c1NC(=O)Cn1cnc2c(=O)n(C)c(=O)n(C)c21	-3	1	18	-12	4	-3	.
COCCCNC(=S)N/N=C/c1cccc(OC)c1O	-3	0	.	40	.	60*	18
CCC(C(=O)Nc1cc(Cl)c(OC)cc1OC)c1ccccc1 (stereo not given)	1	8	-7	0	0	3	.
C=C(C)COc1cc2oc(=O)c(CC(=O)N3C[C@H]4C[C@@H](C3)c3cccc(=O)n3C4)c(C)c2cc1Cl	.	.	23	-6	.	0	.
O=C(O)c1ccc(NC2=C/C(=N/S(=O)(=O)c3ccccc3)c3ccccc3C2=O)cc1	-1	5	.	4	6	25*	-10
CC(=O)NCc1nc2ccccc2n1Cc1ccccc1C	-2	7	32	-42	0	6	.
COc1ccc(Cn2c(C3CC3)nc3ccc(NC(=O)c4cccnc4)cc3c2=O)cc1	.	.	-176	-5	.	37*	21
O=C(NCC(c1cccs1)N1CCOCC1)c1ccc(Cl)s1 (stereo not given)	74*	69*	7	38	61*	72*	49*
Cc1cnc(NC(=O)CCc2ccccc2)s1	.	.	-383	-38	.	31*	13
COc1ccc(C(=O)NNC(=O)COc2ccc(Cl)cc2)c(OC)c1	.	.	5	-32	.	-10	.
COc1cc(OC)cc(C(=O)NCCNc2nc3cc(C)cc(C)c3cc2C#N)c1	.	.	27	-25	.	3	.

Screens from PubChem.
